According to publication PMC7819943, “Rice protein-binding microarrays: a tool to detect cis-acting elements near promoter regions in rice”:
The full ranking holds about 39,000 sequences; the median of “fluorescence intensity (a.u.)” is about 4,300, and the highest 2% start at about 39,000. For the sample, the highest values were picked, then their nearest neighbours and some sequences at random.

The sequences below were run against T1, OsSMF1 (Oryza sativa, UniProt Q6ZLB0 1-436) (assay: protein-binding microarray (RPBM); PBS, 2% BSA, 51.3 ng/ul salmon testes DNA, 50 uM zinc acetate, 200 nM TF, 25 C, 1 h; high values mean tight binding). Settings: protein: recombinant; tags: N-terminal polyhistidine and DsRed monomer fusion (pET32a); chain copies: 2; label: CyDye5-dUTP incorporated in the synthesized complementary strand; 3' TTTTT single-stranded linker to array surface; dsDNA, one strand shown.
T1 sequence: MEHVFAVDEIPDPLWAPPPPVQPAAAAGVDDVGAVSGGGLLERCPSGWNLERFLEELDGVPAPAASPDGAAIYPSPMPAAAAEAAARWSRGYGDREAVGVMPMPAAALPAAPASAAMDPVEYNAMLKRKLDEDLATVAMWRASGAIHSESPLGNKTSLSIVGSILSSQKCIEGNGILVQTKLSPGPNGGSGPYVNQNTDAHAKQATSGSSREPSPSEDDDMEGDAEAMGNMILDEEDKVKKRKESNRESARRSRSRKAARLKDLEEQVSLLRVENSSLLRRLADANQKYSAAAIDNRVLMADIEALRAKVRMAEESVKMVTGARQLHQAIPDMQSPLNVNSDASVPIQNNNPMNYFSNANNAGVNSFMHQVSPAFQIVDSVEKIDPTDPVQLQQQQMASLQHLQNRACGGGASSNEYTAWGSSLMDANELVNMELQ
Summary of the method: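 Using Ni–NTA, transcription factors fused N-terminally to polyhistidine and DsRed were purified after expression in E. coli BL21-CodonPlus. These were incubated at 200 nM with a blocked, double-stranded custom Agilent array for 1 h at 25 °C in a buffer containing 50 µM zinc acetate, and the array was washed. The binding signal is per-feature fluorescence intensity (arbitrary units) on an Axon 4000B scanner.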

Sequence | binding signal
GTGATTTATCCGAGCAGAGTGGCGGCGGCTTCGCCGAGTACGGAGTCACCTAGTGCAG | 39600 fluorescence intensity (a.u.)
ATTGAAAATTTTGTTTGAGTGCACATCGTGTGCATTTTATCGGAGTCACCTAGTGCAG | 8920 fluorescence intensity (a.u.)
GACCCTGCCGCCCTCCATTTGGGCGGCAAGCTGACGTGGCCGGAGTCACCTAGTGCAG | 32700 fluorescence intensity (a.u.)
GCCACACCCACACTGACACACATATACAAGCCAGAGAGATCGGAGTCACCTAGTGCAG | 3280 fluorescence intensity (a.u.)
CCTCGGGGAGGGCGTGGCAAGCGGCACGCGTGGCGGGGAGCGGAGTCACCTAGTGCAG | 5890 fluorescence intensity (a.u.)
ATTCAGTGCAGCAGCTGCAGGCCAAGCAGGCAGCACAGCACGGAGTCACCTAGTGCAG | 3610 fluorescence intensity (a.u.)
TAGGCCCACACCTAGTCAGCTCAATCGAAATACAACCCACCGGAGTCACCTAGTGCAG | 3450 fluorescence intensity (a.u.)
ACAAATAAATCCTTAAATACACTAACTATCGAATGCACGCCGGAGTCACCTAGTGCAG | 41300 fluorescence intensity (a.u.)
ACATCTAAAAGTAACTTGAGTTTTCTAAGCAACACATAAGCGGAGTCACCTAGTGCAG | 24700 fluorescence intensity (a.u.)
GTCCCTCCGCCGGCATCAGCTCAACGCCGCCGTCCTCCTCCGGAGTCACCTAGTGCAG | 3370 fluorescence intensity (a.u.)
ACGTACGTGTGCGTATCCGACAAGTCCCACGACGTGGCAACGGAGTCACCTAGTGCAG | 4960 fluorescence intensity (a.u.)
GATCTGTCACTGTATGGAATGATGCAAAGCTGCTGCTGATCGGAGTCACCTAGTGCAG | 32000 fluorescence intensity (a.u.)
ATTGATGTGAAGAACAAATAGTCAATATTATTCTGTATATCGGAGTCACCTAGTGCAG | 16900 fluorescence intensity (a.u.)
CTGGGAAATAGTGCTGCAGAGTCACTAGTTAGATCGAAATCGGAGTCACCTAGTGCAG | 3980 fluorescence intensity (a.u.)
CAAGAGATAAGGAGCAATCGATCCAGCGTGGCGGCATGCACGGAGTCACCTAGTGCAG | 3470 fluorescence intensity (a.u.)
TTAGCTGGGATGAATTGGGAATGGCTGATGATTCATTGCTCGGAGTCACCTAGTGCAG | 3790 fluorescence intensity (a.u.)
TCAGCTGCGTCACCCGAGTCCTCCACTCGTCTCCGCTATTCGGAGTCACCTAGTGCAG | 5650 fluorescence intensity (a.u.)
ACAGGAGCACCATCAACAGCTGACAACTTGGCATTGGTATCGGAGTCACCTAGTGCAG | 3680 fluorescence intensity (a.u.)
CTGAAACCAACATCCAAGTCATCATGTCCAAGATGTCTCCCGGAGTCACCTAGTGCAG | 6640 fluorescence intensity (a.u.)
TCTTTTGGTTTACAACACTTTGTATGCTAGCATTATTTTGCGGAGTCACCTAGTGCAG | 3420 fluorescence intensity (a.u.)
CGAATTTGCTACCCCATTTCACAAATCAAAAGTGCAAAGCCGGAGTCACCTAGTGCAG | 29200 fluorescence intensity (a.u.)
ACCTCCTCCACCTCCATGGCTCACCACCACGTACAGCAAACGGAGTCACCTAGTGCAG | 3360 fluorescence intensity (a.u.)

Sequence | binding signal
TCCCTTGGCAGTATAGGTGGGTGGTTTTGCTTACGTGGCACGGAGTCACCTAGTGCAG | 40000 fluorescence intensity (a.u.)
GTCCCCTGTTGCACTTAGATATTTAACTTTGTTAAGGATTCGGAGTCACCTAGTGCAG | 4820 fluorescence intensity (a.u.)
CCCAGCCCACAAAGGAAGCGAGATCACAATTTCTGGGCCGCGGAGTCACCTAGTGCAG | 3400 fluorescence intensity (a.u.)
ATCCACGTGGCAATGTATTAATCCAGTCAGCAACATCTCACGGAGTCACCTAGTGCAG | 12400 fluorescence intensity (a.u.)
TGAAATGCTATGTTGGTCCAGACTTCCGCTACGAAGGAGACGGAGTCACCTAGTGCAG | 65100 fluorescence intensity (a.u.)
AAAGCAACAGCAGCCCAGCACACCACAGCACAGCGCCGCTCGGAGTCACCTAGTGCAG | 3180 fluorescence intensity (a.u.)
TCGATTTACTGACAAAATTGTATCCCAAAACAATGGCTTACGGAGTCACCTAGTGCAG | 33700 fluorescence intensity (a.u.)
CATATGCCATCTAATCATCCTTGTCTGATGTCATTTATTCCGGAGTCACCTAGTGCAG | 5870 fluorescence intensity (a.u.)
AGAGGGCGTGTACTCGTGACATCGTGTGTGTGCGTGTGCGCGGAGTCACCTAGTGCAG | 6670 fluorescence intensity (a.u.)
AAGTTCACAGTGCTGACCACGGTCAAGGTGCCACGTCATCCGGAGTCACCTAGTGCAG | 35200 fluorescence intensity (a.u.)
CTCGTGGGGACGACGCTGGTGTCCGTGTACTGCAAGTGCGCGGAGTCACCTAGTGCAG | 4060 fluorescence intensity (a.u.)
CTTAAAGCAGTTTGACTTTGACCAAAGTCAAAACGTCTTACGGAGTCACCTAGTGCAG | 40600 fluorescence intensity (a.u.)
ATGTTGACTCGTTTGCCTGTGTTCCTCTTGCTGCTATTCACGGAGTCACCTAGTGCAG | 3230 fluorescence intensity (a.u.)
GCCTTCCGTTCCGCTCCTCTACCGCCGCGTCAAGATTCCCCGGAGTCACCTAGTGCAG | 4950 fluorescence intensity (a.u.)
GTCCGTCTTGTTTTCTCCTGCGTCACAATTGTCCCGTATTCGGAGTCACCTAGTGCAG | 4280 fluorescence intensity (a.u.)
CTCATTTGAACACATGTACACTACTAATCCTCGTTCTGGACGGAGTCACCTAGTGCAG | 39200 fluorescence intensity (a.u.)
GAGAGTCGCCTTGTCAACATATGGCAGATGCAGCTGGTGCCGGAGTCACCTAGTGCAG | 61100 fluorescence intensity (a.u.)
ATCGCCCCGCTGACCGCCTCCTCCCGCGGCTGTCCGAGCGCGGAGTCACCTAGTGCAG | 41300 fluorescence intensity (a.u.)
ATAACGGTGCTAATCTACTGGTGACTGTGCCTGGTGGTGGCGGAGTCACCTAGTGCAG | 4380 fluorescence intensity (a.u.)
TCTGTAGTAGTCATCATCACCTAGGTGCCTACCCTTTTGACGGAGTCACCTAGTGCAG | 3280 fluorescence intensity (a.u.)
TACTTTAAATGTGTGTCCGTATATCCGATGTGACACGCCACGGAGTCACCTAGTGCAG | 3870 fluorescence intensity (a.u.)
